Screening results: PubChem BioAssay, several laboratories
This is one part of a sample in which hits are shown more often than they occur.
hDAT+cocaine – changed human dopamine transporter uptake under cocaine IC80 | LLC-PK1 hDAT cells, [14C]-dopamine uptake with cocaine IC80; actives deviate in either direction | B-score at 10 µM | actives 1.3% (n = 110,000) | AID 449768 | Q01959;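 active = Z score or B-score, a plate-position-corrected score, falls beyond the plate's 99.7% confidence bounds, in either direction; inactive = both scores lie inside the 99.7% bounds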
D1 mod – allosteric modulators of human D1 dopamine receptor; HEK293 D1, CRE-luciferase, dopamine EC30 potentiation; actives deviate in either direction; B-score at 10 µM; actives 5.9% (n = 58,000);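 active = luminescence count or its row- and column-corrected plate score outside the 99.7% band of the plate's sample wells, on either side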
Target sequence (P21728 whole entry, looked up): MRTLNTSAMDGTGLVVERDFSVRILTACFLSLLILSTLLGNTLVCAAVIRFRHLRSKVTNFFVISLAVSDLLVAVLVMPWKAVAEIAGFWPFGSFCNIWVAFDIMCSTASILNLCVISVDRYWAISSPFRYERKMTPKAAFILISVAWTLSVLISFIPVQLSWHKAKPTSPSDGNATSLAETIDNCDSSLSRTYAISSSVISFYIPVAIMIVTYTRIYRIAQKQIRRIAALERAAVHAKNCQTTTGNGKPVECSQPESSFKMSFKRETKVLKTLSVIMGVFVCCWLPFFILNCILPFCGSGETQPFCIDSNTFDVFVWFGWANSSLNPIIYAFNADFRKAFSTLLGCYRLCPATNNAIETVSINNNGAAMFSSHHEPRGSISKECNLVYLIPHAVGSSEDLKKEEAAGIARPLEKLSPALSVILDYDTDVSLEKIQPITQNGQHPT
BAP1 inh – human BAP1 deubiquitinase inhibition | Q92560 | recombinant BAP1, Ub-AMC hydrolysis fluorescence kinetic; hits give low values | calls only at 20 µM | actives 0.48% (n = 72,000);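 active = activity remaining at or below 50% of control, provided the compound also passes the data quality filters; inactive = the rest, including low values that fail the filters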
Of the large screens only hits and unclear results are named; the others gave an inactive call.

COc1ccc(C2=NOC(C(=O)N3CCN(c4ccccc4OC)CC3)C2)cc1 (stereo not drawn)	D1 mod -3.5
Cc1nc2ccccn2c1C(=O)N/N=C/c1cc(C)n(-c2ccc(Cl)cc2)c1C	none (no result: D1 mod, BAP1 inh)
Oc1ccc(Nc2nc(-c3ccc4ccccc4c3)cs2)cc1	none (no result: D1 mod, BAP1 inh)
Cc1cc(N2CCN(c3ccccc3)CC2)nc(-c2ccccc2)n1	none
Nc1c(C(=O)Nc2ccccc2)sc2nc(-c3ccncc3)ccc12	none (no result: hDAT+cocaine, D1 mod)
COc1cc2ccccc2cc1C(=O)Nc1nnc(-c2ccc(F)cc2)s1	none (no result: hDAT+cocaine, D1 mod)
CCOC(=O)N1CCN(S(=O)(=O)c2cc(Br)cc3c2N(C(C)=O)C(C)C3)CC1 (stereo not drawn)	none (no result: BAP1 inh)
O=S(=O)(c1ccc2oc3ccccc3c2c1)N1CCOCC1	none (no result: D1 mod, BAP1 inh)
COc1cccc(C2/C(=C(\O)c3ccccc3)C(=O)C(=O)N2c2ccccc2)c1 (stereo not drawn)	none (no result: hDAT+cocaine, D1 mod)
Cc1cc([N+](=O)[O-])cc2sc(NC(=O)C3CCCCC3)nc12	none (no result: hDAT+cocaine, D1 mod)
CC1CCN(c2ncnc3c2cnn3-c2ccccc2)CC1	D1 mod -3.04
CCCCC1=CC2=CC(=O)C(C)(OC(=O)CC)C(=O)C2=CN1Cc1ccccc1 (stereo not drawn)	none (no result: D1 mod, BAP1 inh)
O=C(Nc1nc2c(s1)CCc1ccccc1-2)c1cc(Cl)ccc1[N+](=O)[O-]	none (no result: hDAT+cocaine, D1 mod)
COC(=O)c1cc2nc(-c3ccc(OC)cc3)cc(C(F)(F)F)n2n1	hDAT+cocaine -2.2
CCOC(=O)C1=C(CC)NC2=C(C(=O)CCC2)C1c1ccncc1 (stereo not drawn)	none (no result: hDAT+cocaine, D1 mod)
Cc1noc(C)c1CSc1nc2ccccc2c(=O)n1-c1ccc(F)cc1F	none (no result: hDAT+cocaine, D1 mod)
COc1ccc(-c2cc(C(F)(F)F)n3nc(C(=O)N4CCCCCC4)c(Cl)c3n2)cc1OC	none (no result: hDAT+cocaine, D1 mod)
Cc1noc(C)c1CSc1nc2ccccc2c(=O)n1-c1ccccc1	D1 mod 5.3
Cc1ccc(C)c(CN2CCNC2=O)c1	none
CCSc1nnc(NC(=O)c2ccccn2)s1	D1 mod -5.8
CCN(CC)C(=O)Cn1c(=O)n(-c2ccccc2)c(=O)n1CC(=O)N(CC)CC	hDAT+cocaine -9.58
CC(C)CCn1c(N2CCN(Cc3ccccc3)CC2)nc2c1c(=O)[nH]c(=O)n2C	none (no result: hDAT+cocaine)
Cc1ccc(Nc2ncnc3nc[nH]c23)cc1Cl	D1 mod -3.47
O=C(NC1=NC2CCCCC2N1)c1ccccc1 (stereo not drawn)	D1 mod -5.44
NC1=NC2(CCCCC2)n2c(nc3ccccc32)N1	D1 mod -4.6
Cc1cc(N2CCN(C(=O)c3ccco3)CC2)nc(-c2ccccc2)n1	D1 mod -3.68
O=C(COC(=O)C1CCN(C(=O)c2ccc(Cl)cc2)CC1)c1ccco1	none
COc1ccc(-n2ncc3c(N4CCC(C)CC4)ncnc32)cc1	D1 mod -5.8 (no result: hDAT+cocaine)
Cc1ccc(C)c(NC(=O)c2cccnc2)c1	none (no result: hDAT+cocaine, D1 mod)
O=C(c1ccccc1)N1CCN(Cc2ccccn2)CC1	none (no result: hDAT+cocaine, D1 mod)
COc1cc2c(cc1NC(=O)CN(C)Cc1nc3ccccc3c(=O)[nH]1)oc1ccccc12	D1 mod -2.71
COc1cc(C=Nc2ccc(S(=O)(=O)Nc3ccccn3)cc2)ccc1OCc1ccccc1	none (no result: hDAT+cocaine, D1 mod)
COCCOC(=O)C1=C(C)NC(=O)NC1c1cccc([N+](=O)[O-])c1 (stereo not drawn)	none (no result: hDAT+cocaine, D1 mod)
CCOc1ccccc1N(CC(=O)Nc1cc(OC)ccc1OC)S(C)(=O)=O	hDAT+cocaine -9.11 (no result: D1 mod, BAP1 inh)
COc1cc2c(cc1OC)CN(C(=O)CSc1nc3[nH]ncc3c(=O)n1-c1ccccc1)CC2	none
CCOC(=O)c1sc(NC(=O)c2ccc(Cc3ccccc3)cc2)nc1C	none (no result: hDAT+cocaine, D1 mod)
Clc1ccc(CCNc2ncnc3nc[nH]c23)cc1	D1 mod -5.33
Cc1nc(CS(=O)c2ccc(Cl)cc2)cc(NCc2ccc(Cl)cc2Cl)n1 (stereo not drawn)	hDAT+cocaine 2.65 (no result: D1 mod, BAP1 inh)
Cc1ccc2nc(-c3ccc(C)c(NC(=O)c4ccc(Br)cc4)c3)oc2c1	none (no result: hDAT+cocaine, D1 mod)
Cc1cc(C)cc(NC2=C(Cl)C(=O)N(c3ccc(Cl)cc3)C2=O)c1	none (no result: hDAT+cocaine, D1 mod)
O=[N+]([O-])c1cccc(C=Nc2ccc3oc(-c4cccc5ccccc45)nc3c2)c1	none (no result: hDAT+cocaine, D1 mod)
COc1ccc(NC(=O)CN2CCN(CC(=O)Nc3ccc4c(c3)OCO4)CC2)cc1	none
COC(=O)c1ccc(C=Nc2c(C)n(C)n(-c3ccccc3)c2=O)cc1	none (no result: hDAT+cocaine, D1 mod)
O=C(O)c1ccc(-n2c(C=Cc3cccc([N+](=O)[O-])c3)nc3ccccc3c2=O)cc1	none (no result: hDAT+cocaine, D1 mod)
O=C(NCCc1ccccc1)[C@@H]1CC=C[C@@H]2CCN(Cc3ccc(Cl)c(Cl)c3)C(=O)[C@@H]21	hDAT+cocaine 3.19 (no result: D1 mod, BAP1 inh)
Nc1cc2c(cc1C(=O)c1ccccc1)OCCO2	none (no result: D1 mod, BAP1 inh)
